Screening data as filed in PubChem.
USP30 inh = blocks human USP30 ubiquitin-rhodamine cleavage; hit rate 5.3% among 47,000; inhibition, % at 25 µM; AID 1645860; purified USP30, Ub-rhodamine cleavage fluorescence
USP8 block = human USP8 deubiquitinase inhibition; P40818; purified USP8, Ub-rhodamine cleavage fluorescence, 30 min; inhibition, % at 20 µM; hit rate 4.2% among 47,000
OTUD3 inh = inhibitors of human OTUD3 deubiquitinase; Q5T2D3; purified OTUD3, Ub-rhodamine fluorescence, 2 h; inhibition, % at 25 µM; hit rate 0.7% among 47,000
USP28 block = human USP28 deubiquitinase inhibition; Q96RU2; purified USP28, Ub-rhodamine cleavage fluorescence, 30 min; inhibition, % at 25 µM; hit rate 3% among 47,000; AID 1645857
Target sequence (Q96RU2 whole entry, looked up): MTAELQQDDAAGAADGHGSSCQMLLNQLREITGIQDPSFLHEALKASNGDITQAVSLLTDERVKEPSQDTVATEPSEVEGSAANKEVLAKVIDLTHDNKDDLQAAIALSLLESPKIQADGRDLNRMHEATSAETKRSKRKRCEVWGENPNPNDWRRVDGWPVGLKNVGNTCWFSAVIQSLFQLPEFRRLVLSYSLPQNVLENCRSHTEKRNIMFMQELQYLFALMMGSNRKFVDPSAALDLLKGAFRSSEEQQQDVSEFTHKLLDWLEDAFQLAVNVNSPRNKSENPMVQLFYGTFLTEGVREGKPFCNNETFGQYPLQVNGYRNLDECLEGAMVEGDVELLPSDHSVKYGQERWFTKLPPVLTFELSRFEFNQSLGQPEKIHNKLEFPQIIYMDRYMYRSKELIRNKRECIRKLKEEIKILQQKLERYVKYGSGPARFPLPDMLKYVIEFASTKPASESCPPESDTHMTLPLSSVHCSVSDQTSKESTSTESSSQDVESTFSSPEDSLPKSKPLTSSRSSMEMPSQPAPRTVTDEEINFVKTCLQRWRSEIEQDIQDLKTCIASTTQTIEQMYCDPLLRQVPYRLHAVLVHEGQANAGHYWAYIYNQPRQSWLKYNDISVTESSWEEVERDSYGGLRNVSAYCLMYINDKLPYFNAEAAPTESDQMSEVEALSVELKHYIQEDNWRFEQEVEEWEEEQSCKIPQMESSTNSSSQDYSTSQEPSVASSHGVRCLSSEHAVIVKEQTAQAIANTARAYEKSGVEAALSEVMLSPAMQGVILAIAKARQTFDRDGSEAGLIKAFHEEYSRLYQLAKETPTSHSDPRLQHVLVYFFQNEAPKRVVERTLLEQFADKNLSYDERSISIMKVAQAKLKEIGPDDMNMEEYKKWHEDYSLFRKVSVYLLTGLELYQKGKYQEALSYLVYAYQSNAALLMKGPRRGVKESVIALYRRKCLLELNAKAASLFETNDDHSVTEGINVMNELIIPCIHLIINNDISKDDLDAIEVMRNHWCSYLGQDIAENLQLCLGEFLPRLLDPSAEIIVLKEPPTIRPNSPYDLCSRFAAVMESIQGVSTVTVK
USP17 block = blocks human USP17 ubiquitin-rhodamine cleavage; A8MUK1; purified USP17, Ub-rhodamine cleavage fluorescence, 3 h; inhibition, % at 50 µM; hit rate 6.5% among 47,000; AID 1645855
Hits are given with their value; i = inactive; nt = not tested or not shown. Most compounds without a hit are left out; they make up all but 13% or so of the library. No stated cut-off is given here; in the data, active means inhibition above about 30%; inactive means the rest.

SMILES	USP30 inh	USP8 block	OTUD3 inh	USP28 block	USP17 block
Cc1oc(-c2ccc(C(=O)NC3CC3)cc2)nc1CN1CCN(c2ccccc2)CC1	i	i	i	i	i
CC(=O)c1oc2nc3c(c(-c4ccc(Cl)cc4)c2c1N)CCc1ccccc1-3	i	65	37	i	38
Cc1nn(C)c(Cl)c1C1CCCN1Cc1nc(-c2ccoc2)no1 (configuration not stated)	i	i	i	i	i
COc1ccccc1OCCCCn1c(C2CC(=O)N(c3ccccc3F)C2)nc2ccccc21 (configuration not stated)	39.0	i	i	i	i
COc1ccc(S(=O)(=O)N2CCCCCC2c2sccc2C)cc1 (configuration not stated)	30	i	i	i	i
Cc1nc2sccn2c1-c1nc(-c2cc(Cl)ccc2Cl)cs1	46	i	i	i	49
O=C(c1ccc(Cl)cc1)N1CCCC(C(=O)N2CCCc3ccccc32)C1 (configuration not stated)	i	i	i	i	i
COc1cccc(/C=C2\C(=O)N(c3cccc(C)c3)C(=O)c3ccccc32)c1	i	66	i	i	43
COCCNC(=O)N1CCCN(C2CCN(Cc3ccc(F)cc3)C2=O)CC1 (configuration not stated)	i	i	i	i	i
CCc1nccn1Cc1nc(-c2ccc(Cl)cc2)no1	i	i	i	43	i
Cc1cc(C(=O)N2CCc3nc4scc(C)c4c(=O)n3CC2)on1	i	i	i	i	i
CC(C)N(C(=O)Cn1c(=O)[nH]c2ccccc21)c1ccccc1	i	i	i	i	58
COc1ccc(/C=C(\NC(=O)c2ccc(Br)cc2)C(=O)NCCc2c(C)[nH]c3ccccc23)cc1	33.7	i	i	i	i
Cn1cc([C@H]2CN(Cc3ccccc3)C[C@@H]2N)c2ccccc21	i	i	i	i	i
O=c1[nH]c2ccc(S(=O)(=O)Nc3ccc(O)c4ccccc34)cc2[nH]1	i	95	63	i	63
CC(=O)N[C@@]12CCNC[C@@H]1CN(Cc1cccc(-c3ccc(F)cc3)c1)C2	i	i	i	i	i
O=C1C=C[C@]23Oc4ccc(O)c5c4[C@](Oc4cccc1c42)(O3)C1OC1[C@@H]5O (some centres not stated)	i	i	i	i	44.8
CCCCCn1c(=O)[nH]c2cc(C(=O)NCCCN3CCN(c4cccc(Cl)c4)CC3)ccc2c1=O	i	i	i	i	i
O=C(c1c(F)cccc1F)N1CCN(C(=O)c2cnn3ccccc23)CC1	31	i	i	i	i
Cc1cnc(C2CN(C(=O)c3cnc4ccccc4c3)CCO2)[nH]1 (configuration not stated)	i	i	i	i	i
Cn1cccc1/C(C#N)=C\c1ccc(C#N)cc1	i	i	i	i	i
Cc1ccc(NS(=O)(=O)c2cccc(C(=O)NC3CCN(Cc4ccccc4)CC3)c2)c(C)c1	i	i	i	i	i
Cc1nn(-c2ccccc2)c2[nH]c(=O)c(CNCc3ccc(F)cc3)cc12	i	55.5	i	i	i
CC(=O)Nc1ccc(S(=O)(=O)N2CCC(C(=O)Nc3ccc4cc[nH]c4c3)CC2)cc1	i	i	i	i	i
CC(C)[C@H](NC(=O)c1ccc2nc(-n3cccc3)sc2c1)C(=O)NCc1ccco1	i	i	i	i	i
SMILES	USP30 inh	USP8 block	OTUD3 inh	USP28 block	USP17 block
O=C(Cc1ccccc1O)N1CCc2nc3ccccc3c(=O)n2CC1	i	i	i	i	i
COc1ccc(Cl)cc1NC(=O)Cn1c(=O)n(CCCCC(=O)NCCc2ccccc2)c(=O)c2ccccc21	i	42.2	i	i	i
Cc1cccc(-c2nnc(SCC(=O)Nc3ccc4[nH]c(=O)[nH]c4c3)n2C)c1	i	i	i	i	i
CC(C)Cn1c(=O)c2cc(C(=O)NCc3ccncc3)nn2c2ccccc21	i	i	i	i	i
FC(F)(F)Oc1ccc(/C=C/c2nc(-c3cccs3)no2)cc1	i	i	i	i	i
COc1ccc(CNC(=O)CN(c2ccccc2)S(=O)(=O)c2ccc(F)cc2)cc1OC	i	i	i	i	i
COc1ccccc1CNC(=O)c1ccc(-c2csc(C)n2)cc1	i	i	i	i	i
